High-throughput results: PubChem, several laboratories
Compounds with a hit are over-represented: about 2.2% of the library has one in this group of screens.
KLF5 inhibitor: KLF5 expression inhibitors, primary screen, DLD-1 cells, luminescence. DLD-1 KLF5 promoter-luciferase reporter. inhibition, % at 5 µM. hit rate 0.23% among 290,000. AID 1700, 2009;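 active = inhibition above a per-plate limit of that plate's mean compound inhibition plus 3 SD, cut at about 60% in these data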;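 note: 0% = DMSO wells and 100% = LY294002 at 200 µM; higher means less KLF5 promoter-driven luciferase light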
APP 5UTR inh: inhibitors of APP translation via 5'UTR reporter, primary screen, APP 5'UTR luciferase, SH-SY5Y cells | SH-SY5Y APP 5'UTR-luciferase reporter, luminescence | inhibition, % at 2 µM | hit rate 0.82% among 190,000;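 active = inhibition above a set limit, derived from the sample mean plus 3 SD, cut at about 45% in these data; inconclusive = one replicate passes the limit while the other fails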
Ba/F3 V617F tox: reduced viability of JAK2V617F-dependent Ba/F3 cells, primary screen, JAK2V617F inhibitor project, cell-based, Ba/F3 EpoR-JAK2V617F, luminescence; hit rate 1.1% among 220,000; AID 1446, 2008; ATP luminescence; inhibition, % at 5.6 µM;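 active = inhibition above the campaign mean plus 3 SD over all tested compounds, cut at about 24% in these data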;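 note: cytokine-independent growth of Ba/F3 cells driven by EpoR plus mutant JAK2; 0% = DMSO-treated cells and 100% = JAK inhibitor I control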
aSyn UTR inh: MLPCN primary screen, SNCA 5' untranslated region | alpha-synuclein 5'UTR reporter, inhibitor activity | inhibition, % (tested at 7.5 µM) | hit rate 0.82% among 300,000; in the data active = inhibition above about 60%; inconclusive = no clear call, values can overlap the other calls;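 note: H4 neuroglioblastoma cells stably carrying SNCA 5'UTR luciferase fusion; 0% = DMSO wells and 100% = positive control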
BaF3 parental: parental Ba/F3 cell viability inhibition, counter-screen for JAK2V617F inhibitor project, murine pro-B, CellTiter-Glo luminescence; inhibition, % at 5.6 µM; AID 1486, 2009; hit rate 1.1% among 220,000; CellTiter-Glo ATP luminescence;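 active = inhibition above a per-campaign cutoff, the mean inhibition of all tested compounds plus 3 SD, cut at about 27% in these data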;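 note: 0% = DMSO wells and 100% = JAK Inhibitor I control wells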
IEC-6 cytotox: cytotoxicity in IEC-6 intestinal epithelial cells, primary screen, cytotoxicity control for KLF5 inhibitor project, cell-based, luminescence; IEC-6 cytotoxicity, luminescence viability; inhibition, % at 5 µM; hit rate 0.78% among 290,000; AID 1825, 2009; in the data active = inhibition above about 22%;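 note: 0% = plate median of test compound wells and 100% = cytotoxic reference compound wells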
Active calls of the source: *; ? = inconclusive; . = no result given; ! = a repeat was not active.

SMILES	KLF5 inhibitor	APP 5UTR inh	Ba/F3 V617F tox	aSyn UTR inh	BaF3 parental	IEC-6 cytotox
O=C(CSc1ccc(-c2cccnc2)nn1)Nc1ccc(F)cc1	-19	.	.	12	.	7
Cc1[nH]c2ccccc2c1C1(O)C(=O)N(Cc2ccc3c(c2)OCO3)c2ccccc21 (stereo not drawn)	-25	-15	78*	-16	85*	20
COc1ccc(C(=O)N2CCN(c3ccc([N+](=O)[O-])c(NCCc4ccc(OC)c(OC)c4)c3)CC2)cc1	-20	18	6	16	12	1
N#CC(c1ccc(Cl)cc1)c1ccc2c(C(F)(F)F)cc(C(F)(F)F)nc2n1 (stereo not drawn)	-9	-4	3	112*	4	11
COC(=O)c1ccc2c(c1)C(C)(C)C(/C=C/c1ccccc1O)=[N+]2C	-39	-12	3	118*	14	-2
Cc1ccc(C2C(N)C(=O)N2c2ccc(C)cc2)cc1 (stereo not drawn)	-1	.	.	1	.	1
Cc1cc(N2CCN(c3nc(-c4ccc([N+](=O)[O-])cc4)cs3)CC2)c2ccccc2n1	-26	29	-3	66*	0	-7
COc1cc(C(CC(=O)Nc2ncccc2C)N2Cc3ccccc3C2=O)cc(OC)c1OC (stereo not drawn)	-23	.	.	7	.	3
COC(=O)c1[nH]c2c(c1C)C(=O)CC(c1cc(OC)ccc1OC)C2 (stereo not drawn)	5	0	3	-29	5	6
O=C(Nc1ccccc1Cl)Nc1ccnn1C1CCN(C(=O)CCN2CCCO2)CC1	-25	.	.	-21	.	1
C=CCN1CCc2c(cc(O)c(O)c2Br)[C@@H](c2ccccc2)C1	.	.	.	-48	.	.
Cn1c(=O)c2[nH]c(COc3ccc(C(C)(C)C)cc3)nc2n(C)c1=O	-4	.	26*	-7	48*	8
COc1ccc(CC(=O)Nc2cccc3c2CCCC3)cc1	-3	.	.	8	.	4
O=C(CN(c1ccc(Cl)cc1)S(=O)(=O)c1ccc(Cl)c([N+](=O)[O-])c1)NCCc1ccccc1	-7	10	0	106*	9	-1
CCOC(=O)c1c(O)c(O)c(C(=O)OCC)n1-c1ccccc1	-31	.	-3	13	-3	-11
CCOC(=O)c1c(CSc2ccc(CC)cc2)oc2ccc(O)c(CN(C)C)c12	-25	.	.	66*	.	6
CC(C)[C@H](NC(=O)N1CCn2c1nc1ccccc12)C(=O)N[C@H](C(=O)O)c1ccccc1	-14	.	.	-18	.	-1
O=C(Nc1ccc(Cl)cc1)Nc1csc([N+](=O)[O-])c1	-16	.	30*	1	72*	5
Cc1nc(=O)c(-c2ccccc2)c(C)n1Cc1ccccc1	-16	48*	-4	1	4	-8
Cc1cc(=O)n(-c2ccc(O)cc2)[nH]1	13	0	51*	15	60*	4
CC1CCCCN1C(=O)CCn1c(=S)oc2ccccc21 (stereo not drawn)	2	.	16	-9	50*	-3
O=c1[nH]c2ccccc2nc1Cc1ccc([N+](=O)[O-])cc1	-21	.	.	-14	.	9
COc1ccc(Cn2c(-c3ccc(Br)cc3)c[n+]3ccccc23)cc1	-13	-85	72*	-143	64*	2
CC(C(=O)Nc1ccc(N2CCOCC2)cc1)N1C(=O)c2ccccc2C1=O (stereo not drawn)	-36	16	-2	27	6	0
COc1ccc(C(=O)/C=C/c2ccccc2C(F)(F)F)cc1	-19	-1	-1	-68	2	-3
SMILES	KLF5 inhibitor	APP 5UTR inh	Ba/F3 V617F tox	aSyn UTR inh	BaF3 parental	IEC-6 cytotox
N#Cc1ccccc1COc1ccc(/C=C/C(=O)O)cc1	-2	60*	8	71*	5	0
Cn1c(N)c(C(=O)COC(=O)CC2CC3CCC2C3)c(=O)n(C)c1=O (stereo not drawn)	-9	-12	-1	6	60*	6
c1ccc(CCc2nc3ccccc3[nH]2)cc1	-93	-58	-1	-120	3	-5
C=CCNC(=S)N/N=C(\C)c1ccccn1	54	93*	98*	86*	91*	91*
CCC1=Nc2cc(C(=O)NCc3ccco3)ccc2Sc2ccc(Cl)cc21	45	95*	20	16	73*	22*
CCOC(=O)c1sc2nc(CSc3ccccc3)nc(N3CCCN(C)CC3)c2c1C	17	18	5	78*	2	4
Cc1nc2sc(-c3ccccc3)cc2c(=O)n1-n1cccc1	-165	-142	1	-189	5	3
O=C(N/N=C/c1ccc([N+](=O)[O-])s1)c1cccc(Br)c1	-1	24	6	67*	10	12
O=C(C1=C(O)C(=O)N(CC2CCCO2)C1c1cccc(O)c1)c1ccco1 (stereo not drawn)	-3	.	.	-3	.	3
Cn1c(N)c(S(=O)(=O)N2CCN(c3cccc(Cl)c3)CC2)c(=O)n(C)c1=O	4	.	.	1	.	0
c1ccc(-c2cn3c4c(sc3n2)CCCC4)cc1	-134	-88	5	117*	4	15
COCCn1c(SCC(=O)N2CCCc3ccccc32)nc2ccccc2c1=O	6	12	6	14	60*	2
CCN(CC)Cc1ccc(NC(=O)c2sc3cc(Cl)ccc3c2Cl)cc1	-16	.	0	104*	0	0
O=C(NC1CC1)C1=C[C@H](c2csc3ccccc23)C[C@H](OCCCCO)O1	4	-13	2	2	-1	1
Cc1ccc(Cn2c(O)c(N=NC(=S)Nc3ccccc3F)c3ccccc32)cc1	-22	22	-3	71*	2	-4
COc1ccc(NS(=O)(=O)c2ccc(N3CCOCC3)c(NC(=O)c3ccco3)c2)cc1	-12	-11	35*	-6	42*	-5
O=C(Nc1nc(-c2ccccn2)cs1)c1ccc([N+](=O)[O-])o1	7	.	84*	-32	89*	-5
CC1=NN(c2ccc(C)c(C)c2)C(=O)/C1=C\C=C\c1ccc([N+](=O)[O-])o1	1	95*	-2	78*	0	-5
CCOC(=O)Nc1ccc(C(=O)c2ccncc2)cc1	-24	.	.	-2	.	4
Cc1cc(C(=O)CSc2nc3ccccc3[nH]2)c(C)n1CC1CCCO1 (stereo not drawn)	-66	-189	17	36	40*	4
CC(C)[C@H](NC(=O)C1CCN(S(=O)(=O)c2ccccc2)CC1)C(=O)NCc1ccco1	-29	.	.	-9	.	2
CCOC(=O)Cn1nnnc1CN(Cc1cccs1)Cc1cc2cc(C)ccc2[nH]c1=O	7	62*	-1	23	2	-7
Cn1c(-c2cccs2)[n+](C)c2ccccc21	12	-7	49*	14	32*	7
Cc1ccc(C#N)c(SCc2cc3c(cc2Cl)OCO3)n1	-2	-19	-3	-9	-3	-2
O=c1c2ccccc2nnn1Cc1ccc2ccccc2c1	-8	8	2	-28	89*	3
COc1ccc(Nc2ncnc3ccccc23)c(OC)c1	-36	-4	-1	-8	5	4
